The record followed here is PubChem BioAssay.

Active and inactive are the calls of the source. Unless noted, how the calls were made is not given here.

The nature of assay [1]: resazurin metabolic signal in HepG2 cells – cell-based, resazurin fluorescence, 24 h, PK04 Diversity Set, profiling panel (AID 1172). The conditions noted are these: HepG2 viability, higher = more signal. On the technique in general: Resazurin is reduced to fluorescent resorufin, in cell work by metabolically active cells.
A short description of assay [2]: budding yeast growth changes without added modifier – OD600, strain BY4716, 24 h, basal condition, primary screen (AID 1173). The conditions noted are these: S. cerevisiae BY4716 growth, OD600, 24 h; higher = more signal, called active from +8 up or from −8 down.
Assay [3] is described as follows: viability profiling in MM1S myeloma cells – cell-based, resazurin fluorescence, basal, 24 h, PK04 Diversity Set, profiling panel (AID 1174).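 Further: MM1S multiple myeloma cell line.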 The conditions noted are these: higher = more signal, called active from +8 up or from −8 down.
In assay [4] the target is Dihydroorotate dehydrogenase (quinone), mitochondrial (Plasmodium falciparum (isolate 3D7)) (UniProt Q08210). As to the kind of experiment: inhibition of P. falciparum DHODH – biochemical, C-terminal His tag, absorbance 600 nm, primary screen (AID 1175).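 Further: recombinant parasite enzyme with a five histidine tag at its C terminus.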 The conditions noted are these: PfDHODH enzyme, DCIP absorbance 600 nm; higher = more signal, called active from +8 up or from −8 down.

A short description of assay [5]: inhibition of PAO1 biofilm formation – strain PAO1, LB-PBS medium, absorbance 600 nm, primary screen (AID 1176). As to conditions: P. aeruginosa PAO1 growth/biofilm, A600, 12 h; higher = more signal.
The nature of assay [6]: growth modulation of vineyard yeast isolate – strain RM11-1a, OD600, basal, 24 h, primary screen (AID 1177).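 Further: cultures grown under basal conditions with no added stressor.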 As to conditions: S. cerevisiae RM11-1a growth, OD600, 24 h; higher = more signal, called active from +8 up or from −8 down.
The nature of assay [7]: growth of efflux-deficient E. coli DRC39 – strain DRC39, OD650, 24 h, E. coli filamentation inducers, primary screen (AID 1178).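 Further: growth measured as culture turbidity by optical density at 650 nm.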 The conditions noted are these: E. coli DRC39 acrAB, higher = more signal, called active from +8 up or from −8 down.
A short description of assay [8]: growth of efflux-deficient E. coli DRC39 – strain DRC39, OD650, 48 h, E. coli filamentation inducers, primary screen (AID 1179).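 Further: screen aims at cell division blockers that make cells filament.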 The conditions noted are these: E. coli DRC39 delta-acrAB growth, higher = more signal, called active from +8 up or from −8 down.
The nature of assay [9]: viability profiling in RPMI8226 myeloma cells – cell-based, resazurin fluorescence, basal, 24 h, PK04 Diversity Set, profiling panel (AID 1180).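 Further: RPMI8826 multiple myeloma cell line at 5000 cells per well.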 The conditions noted are these: higher = more signal.
Assay [10] concerns the target E3 ubiquitin-protein ligase XIAP (Homo sapiens) (UniProt P98170). Kind of assay: small molecules binding XIAP protein – biophysical, small-molecule microarray, fluorescence 635 nm, primary screen (AID 1181).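 Further: score merges 667 nm emission and signal to noise over triplicate slides.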 As to conditions: higher = more signal.
The test system of assay [11] is XIP peptide (Xip251-270) binding. Kind of assay: XIP fragment 251-270 binding compounds – biochemical, small-molecule microarray, fluorescence 635/667 nm, 0.1 µg/mL protein, primary screen (AID 1182). As to conditions: fluorescent protein binding, 635 nm, higher = more signal, called active from +8 up or from −8 down.
The next assay has as its system XIP peptide (Xip251-270). Kind of assay: compounds binding XIP fragment 251-270 – biochemical, small-molecule microarray, fluorescence 635/667 nm, 0.5 µg/mL protein, primary screen (AID 1183). As to conditions: fluorescence 635 nm, higher = more signal.
The nature of assay [12]: blood-stage malaria parasite viability loss – strain 3D7, DAPI fluorescence, 100 nL, primary screen (AID 1184).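 Further: parasites grown inside human red blood cells in medium with human serum.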 The conditions noted are these: P. falciparum 3D7 growth, 3 d, higher = more signal.
The target of assay [13] is Homeobox protein Hox-A13 (Mus musculus) (UniProt Q62424). Kind of assay: disruptors of Hoxa13 oligonucleotide interaction – biochemical, fluorescence polarization, labeled oligonucleotide, primary screen (AID 1185). The conditions noted are these: Hoxa13:DNA binding, 15 min, higher = more signal, called active from +8 up or from −8 down.
Assay [14] is described as follows: blockers of DNA damage checkpoint Chk1 activation – imaging, HeLa, hydroxyurea, phospho-Chk1 antibody, percent positive cells, primary screen (AID 1186). As to conditions: hydroxyurea-induced phospho-Chk1 immunofluorescence imaging, higher = more signal.
A short description of assay [15]: blockers of DNA damage checkpoint Chk1 activation – imaging, HeLa, hydroxyurea, phospho-Chk1 nuclear intensity, primary screen (AID 1187). The conditions noted are these: hydroxyurea-induced phospho-Chk1 immunofluorescence imaging, higher = more signal.

Sequence of Dihydroorotate dehydrogenase (quinone), mitochondrial (Plasmodium falciparum (isolate 3D7)) (Q08210 whole entry, looked up): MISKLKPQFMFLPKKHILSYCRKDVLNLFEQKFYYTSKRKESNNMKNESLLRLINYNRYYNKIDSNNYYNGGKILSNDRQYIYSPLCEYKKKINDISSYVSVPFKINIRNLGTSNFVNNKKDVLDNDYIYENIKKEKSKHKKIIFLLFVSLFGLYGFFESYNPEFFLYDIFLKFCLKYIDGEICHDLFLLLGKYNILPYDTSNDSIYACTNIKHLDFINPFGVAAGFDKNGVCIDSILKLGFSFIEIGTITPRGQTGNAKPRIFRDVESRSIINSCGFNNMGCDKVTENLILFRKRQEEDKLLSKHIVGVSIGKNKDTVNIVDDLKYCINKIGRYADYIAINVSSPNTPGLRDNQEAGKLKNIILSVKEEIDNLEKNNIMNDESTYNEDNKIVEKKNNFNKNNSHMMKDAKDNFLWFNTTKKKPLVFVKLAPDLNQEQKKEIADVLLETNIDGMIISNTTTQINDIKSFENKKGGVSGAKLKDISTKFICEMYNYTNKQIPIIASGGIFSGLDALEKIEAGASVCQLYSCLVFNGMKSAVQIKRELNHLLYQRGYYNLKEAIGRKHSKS
Sequence of Homeobox protein Hox-A13 (Mus musculus) (Q62424 whole entry, looked up): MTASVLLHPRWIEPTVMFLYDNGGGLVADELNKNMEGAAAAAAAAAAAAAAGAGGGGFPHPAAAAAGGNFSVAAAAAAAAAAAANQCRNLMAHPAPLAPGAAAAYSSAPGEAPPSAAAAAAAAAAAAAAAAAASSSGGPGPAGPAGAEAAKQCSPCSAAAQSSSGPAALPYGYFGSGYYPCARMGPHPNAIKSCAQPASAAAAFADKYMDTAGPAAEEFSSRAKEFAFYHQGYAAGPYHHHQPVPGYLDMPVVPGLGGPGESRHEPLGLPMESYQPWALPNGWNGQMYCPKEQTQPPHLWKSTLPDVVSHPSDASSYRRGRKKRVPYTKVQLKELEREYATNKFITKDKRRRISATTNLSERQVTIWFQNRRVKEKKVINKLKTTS
Sequence of E3 ubiquitin-protein ligase XIAP (Homo sapiens) (P98170 whole entry, looked up, the tested form may be a part): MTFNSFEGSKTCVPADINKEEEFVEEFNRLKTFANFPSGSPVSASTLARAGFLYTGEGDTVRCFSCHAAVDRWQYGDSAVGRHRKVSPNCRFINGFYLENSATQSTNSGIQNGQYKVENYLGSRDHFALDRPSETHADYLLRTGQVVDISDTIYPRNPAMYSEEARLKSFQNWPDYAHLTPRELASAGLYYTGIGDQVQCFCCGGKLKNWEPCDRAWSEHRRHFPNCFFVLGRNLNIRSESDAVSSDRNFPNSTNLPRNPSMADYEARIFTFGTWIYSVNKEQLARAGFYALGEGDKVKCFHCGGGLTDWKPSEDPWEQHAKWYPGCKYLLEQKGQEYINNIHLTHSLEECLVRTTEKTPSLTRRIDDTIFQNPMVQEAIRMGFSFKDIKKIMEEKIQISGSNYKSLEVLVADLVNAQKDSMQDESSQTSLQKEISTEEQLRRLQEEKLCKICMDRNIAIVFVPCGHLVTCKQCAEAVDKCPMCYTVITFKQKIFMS

Take `CCOC(=O)C[C@H]1[C@H](OC(=O)c2ccc(-c3ccccc3)cc2)[C@@H](NC(=O)Cc2ccc(OC)cc2)c2cc(OCCCO)ccc2N1C(=O)Cc1ccc(OC)cc1`: the z-score in assay [1] is -0.0383; in [2], 0.574 (inactive); in assay [3] it was 0.796 (inactive); in [5], 0.149 (inactive); in [6] it was 1.78 (inactive); in assay [7], 1.01 (inactive). Also, the z-score was 0.622 (inactive) in [8]; 0.643 in [9]; -1.18 in [12]; -1.32 (inactive) in assay [13]; -0.366 (inactive) in [14]; 0.0566 (inactive) in assay [15]. Besides, the composite z-score was 0.593 (inactive) in assay [4], -0.0118 in assay [10], 0.0878 (inactive) in [11] and -0.015 in the assay with XIP peptide (Xip251-270).
With `CC(CO)N1C(=O)[C@@H]2[C@H]3C(=O)OCC=C[C@H]3OC23C=CCN(c2ccc(Cl)cc2)C(=O)[C@@H]13` (stereo not given in full), the z-score was 0.909 in assay [1]; -0.414 (inactive) in assay [2]; 0.675 (inactive) in assay [3]; -0.897 (inactive) in assay [5]; 0.0289 (inactive) in assay [6]; 0.864 (inactive) in assay [7]. The z-score in assay [8] was 0.734 (inactive); in assay [9], 0.282; in [12], 0.599; in [13], -3 (inactive); in assay [14], -0.985 (inactive); in assay [15] it was -0.995 (inactive). In addition, the composite z-score in assay [4] is -0.647 (inactive); in assay [10], -0.394; in [11] it was -0.4 (inactive); in the assay on XIP peptide (Xip251-270) it was -0.862.
Take `O=C1C2C=CC(C(O)C=Cc3ccc([N+](=O)[O-])cc3)N(Nc3ccccc3)C2C(=O)N1c1ccccc1` (stereo not given): the z-score was -0.392 in assay [1]; -2.88 (inactive) in assay [2]; -1.44 (inactive) in [3]; 1.1 (inactive) in [5]; -0.0358 (inactive) in assay [6]; -0.125 (inactive) in [7]. Also, the z-score in assay [8] was 0.242 (inactive); in assay [9], 0.185; in assay [12], -0.054; in assay [13], -4.58 (inactive); in assay [14], -0.744 (inactive); in [15], -0.913 (inactive). For the same compound, the composite z-score in assay [4] was -0.162 (inactive); in assay [10], -0.0103; in assay [11] it was -0.375 (inactive); in the assay on XIP peptide (Xip251-270) it was 0.596.
Turning to `COC(=O)[C@@]1(Cc2ccc(F)cc2)[C@H]2c3cc(C(=O)N4CCCC4)n(CC4CC4)c3C[C@H]2CN1C(=O)c1ccccc1`, the z-score in assay [1] is -1.57; in assay [2], -0.443 (inactive); in [3], -1.65 (inactive); in [5], 0.495 (inactive); in assay [6], 0.056 (inactive); in assay [7], -0.688 (inactive). The z-score was -0.64 (inactive) in [8]; -2.11 in assay [9]; -1.36 in [12]; -4.69 (inactive) in assay [13]; 0.396 (inactive) in [14]; 0.0021 (inactive) in assay [15]. In addition, the composite z-score in [4] was -0.559 (inactive); in [10], 0.705; in assay [11], 1.84 (inactive); in the assay on XIP peptide (Xip251-270), 0.245.
As to `CN(C)CCCCNC(=O)[C@H]1C[C@H]2C(=O)N[C@@H](CCCC[N+](C)(C)C)C(=O)N2[C@H]1c1ccc(O)cc1`, the z-score in [1] is 0.351; in [2], -0.0503 (inactive); in assay [3], 1.4 (inactive); in assay [5], -1.16 (inactive); in assay [6], -1.11 (inactive); in [7], 0.494 (inactive). In addition, the z-score is 0.56 (inactive) in [8]; 0.643 in assay [9]; -0.449 in [12]; -3.64 (inactive) in [13]; -1.31 (inactive) in assay [14]; -0.989 (inactive) in assay [15]. For the same compound, the composite z-score is -0.308 (inactive) in assay [4], -0.0599 in assay [10], -0.0941 (inactive) in assay [11] and 0.674 in the assay on XIP peptide (Xip251-270).
For the compound `O=C(O)[C@H]1C[C@H]2C(=O)N[C@@H](Cc3ccccc3)C(=O)N2[C@H]1c1cccc(OCCO)c1`, the z-score in [1] was 1.02; in [2], -1.46 (inactive); in assay [3] it was 0.912 (inactive); in [5], -0.295 (inactive); in assay [6] it was -0.655 (inactive); in assay [7], -0.688 (inactive). Also, the z-score in assay [8] is 0.214 (inactive); in [9], 0.889; in [12] it was -0.74; in assay [13], -1.74 (inactive); in assay [14], 0.464 (inactive); in assay [15] it was 0.48 (inactive). For the same compound, the composite z-score in [4] was -1.98 (inactive); in [10] it was -0.0323; in [11] it was -0.0627 (inactive); in the assay with XIP peptide (Xip251-270), 0.152.
For `C#C[C@@H](CC)O[Si](C#CCCCC#N)(C(C)C)C(C)C`, the z-score was -0.276 in assay [1]; -17.4 (active) in [2]; -0.651 (inactive) in [3]; 0.113 (inactive) in assay [5]; -2.5 (inactive) in assay [6]; 0.0725 (inactive) in assay [7]. In addition, the z-score in [8] was 0.173 (inactive); in [9], -0.221; in assay [12], -0.574; in [13], -1.27 (inactive); in assay [14], 0.33 (inactive); in assay [15], 0.0685 (inactive). Besides, the composite z-score in assay [4] was -1.06 (inactive); in [10] it was -0.142; in assay [11] it was 1.09 (inactive); with XIP peptide (Xip251-270) it was 0.261.
As for `COc1cc2c(cc1O)C(c1ccc(CN3CCCC3)cc1)N(C)CC2` (stereo not given), the z-score in assay [1] was -0.392; in assay [2], 0.447 (inactive); in assay [3] it was -1.36 (inactive); in assay [5] it was -0.255 (inactive); in assay [6], 0.697 (inactive); in assay [7], 0.0615 (inactive). For the same compound, the z-score in assay [8] was 0.382 (inactive); in [9], -0.891; in assay [12] it was -1.58; in assay [13] it was -2.85 (inactive); in assay [14], 0.227 (inactive); in assay [15], 0.129 (inactive). The composite z-score in assay [4] was -0.65 (inactive); in assay [10], 0.415; in assay [11], -0.389 (inactive); in the assay on XIP peptide (Xip251-270) it was -0.819.
Turning to `Cc1ccccc1C(O)C1C=CC2C(=O)N(c3ccccc3)C(=O)C2N1Nc1ccc([N+](=O)[O-])cc1` (stereo not given), the z-score in assay [1] is -0.368; in assay [2], -0.14 (inactive); in assay [3], -0.327 (inactive); in [5] it was 1.29 (inactive); in assay [6], -0.0035 (inactive); in assay [7], -0.328 (inactive). For the same compound, the z-score in assay [8] was -0.316 (inactive); in [9] it was -0.0045; in assay [12], -0.42; in assay [13], -3.91 (inactive); in assay [14] it was -0.0666 (inactive); in assay [15] it was -0.614 (inactive). The composite z-score in assay [4] is 0.718 (inactive); in assay [10] it was 0.167; in [11] it was 1.61 (inactive); in the assay with XIP peptide (Xip251-270), 0.618.
Regarding `CCOC(=O)C1=C[C@@H](C(C)(C)C)N(S(=O)(=O)c2ccc(C)cc2)[C@H]1c1cccc(Cl)c1`, the z-score in assay [1] is -0.594; in assay [2] it was 2.15 (inactive); in [3], -1.66 (inactive); in assay [5], 0.16 (inactive); in assay [6] it was 2.81 (inactive); in assay [7] it was -0.326 (inactive). The z-score in [8] was -0.104 (inactive); in [9], -3.41; in assay [12], -2.08; in assay [13], 0.0204 (inactive); in [14], 0.347 (inactive); in [15], -0.136 (inactive). Further, the composite z-score was 1.08 (inactive) in assay [4], -0.0994 in [10], -0.248 (inactive) in assay [11] and 0.765 with XIP peptide (Xip251-270).
